# In PubChem BioAssay AID489017 (The Scripps Research Institute Molecular Screening Center, 2010):
# Unmarked numbers belong to inactive results. How the calls were made is not given here.
# System: Potassium Channel [KATP]
# Assay: off-target binding and CYP450 inhibition panel, profiling panel, selectivity assay for S1P4 antagonist project, biochemical, Ricerca HitProfilingScreen (AID 489017)
# Conditions: Ricerca receptor/enzyme binding panel plus CYP450, at 10 µM, active compounds read high
compound,measurement,value
CCc1cccc(CC)c1NC(=O)c1ccc(-c2cc(Cl)ccc2Cl)o1,inhibition,14%
